BoNT-A LC inh2: BoNT/A light chain protease inhibitors, primary screen, biochemical, flow cytometry, MLPCN library | actives 0.17% (n = 360,000) | inhibition, % at 10 µM | multiplex microsphere protease substrate cleavage; further: plate controls were buffer without enzyme for full effect and enzyme alone for no effect
PfHsp40 rescue: rescue of yeast from PfHsp40 toxicity, primary screen, S. cerevisiae, ATP luminescence; S. cerevisiae expressing PfHsp40, growth rescue; growth rescue, % at 12.5 µM; actives 0.68% (n = 340,000); AID 504582, 2011; in the data active means growth rescue above about 28%, passing the limit was not always enough; inconclusive means no clear call, values can overlap the other calls;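 further: yeast W303a lacking pdr1 and pdr3 grown in galactose medium; growth measured after three days at 30 °C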
BoNT F protease: BoNT/F light chain protease inhibitors, primary screen, biochemical, flow cytometry, MLPCN library | Botulinum neurotoxin type F light chain protease (Clostridium botulinum) | inhibition, % at 10 µM | actives 0.22% (n = 360,000) | Multiplex microsphere protease cleavage assay; in the data active means inhibition above about 35%, passing the limit was not always enough; inconclusive means no clear call, values can overlap the other calls; further: plate controls were buffer without enzyme for full effect and enzyme alone for no effect
Anthrax LF inh2: Bacillus anthracis LF protease inhibitors, primary screen, biochemical, multiplex microsphere, MLPCN library. Lethal factor (Bacillus anthracis), P15917. AID 588501, 2011. actives 0.12% (n = 360,000). inhibition, % at 10 µM. multiplex microsphere protease cleavage assay; further: plate controls were buffer without enzyme for full effect and enzyme alone for no effect
MazF activator: activators of E. coli MazEF toxin-antitoxin RNase, primary screen, biochemical, fluorescence, uHTS; FAM/BHQ RNA-DNA oligo cleavage fluorescence, 5 h; Endoribonuclease toxin MazF (Escherichia coli (strain K12)), P0AE70; activation, % at 20 µM; actives 0.32% (n = 350,000); AID 504720, 2011; in the data active means activation above about 50%
Target sequence (P0AE70 whole entry, looked up): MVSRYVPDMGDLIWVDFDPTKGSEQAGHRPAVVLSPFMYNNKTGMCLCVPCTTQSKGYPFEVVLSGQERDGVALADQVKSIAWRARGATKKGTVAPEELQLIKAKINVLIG
Autofluor counter: flagged as autofluorescent in microsphere protease counterscreen; compound autofluorescence counterscreen, microsphere flow cytometry; hits give high values; fluorescence intensity (no concentration beside the values); actives 3.1% (n = 360,000); AID 624483; in the data active means fluorescence intensity above about 16000; inconclusive means no clear call, values can overlap the other calls
* = called active by the depositor; ? = inconclusive; / = no result given; + = active, no number. Compounds with a hit are over-represented: about 4.3% of the library has one in this group of screens. Unless noted, no stated cut-off is given here; in the data, active means inhibition above about 30%; inconclusive means no clear call, values can overlap the other calls; inactive means below that.

SMILES	BoNT-A LC inh2	PfHsp40 rescue	BoNT F protease	Anthrax LF inh2	MazF activator	Autofluor counter
COc1cccc(-c2n[nH]c(=S)n2Cc2ccco2)c1OC	5.5	1.3	6.4	-6.3	3.5	20736*
CCc1nc(N2CCN(C(=O)c3ccco3)CC2)c2c3c(sc2n1)CCCC3	2.1	0.4	15.5	3.4	4.6	4522
CCn1cc(C(=O)NCc2ccco2)c(=O)c2cc(S(=O)(=O)N3CCc4ccccc4C3)ccc21	-1.3	-1.7	-1.5	-2.1	-2.1	20784*
O=C(O)C1CC(=O)N(CCc2ccc(F)cc2)C1 (stereo not drawn)	/	-1.3	/	/	3.5	/
CC1CCc2c(sc3nc(C4CC4)nc(N4CCN(C(=O)c5ccco5)CC4)c23)C1 (stereo not drawn)	-0.3	160.7*	-1.9	-1.8	-4.0	2721
CS(=O)c1ccccc1O (stereo not drawn)	0.2	0.1	0.2	-0.7	4.5	2529
O=C(Nc1ccccc1Oc1cccnc1)C1CCCN(C/C=C/c2ccccc2)C1 (stereo not drawn)	-2.4	0.0	11.0	4.9	-1.0	4544
CS(=O)(=O)N1CCCCC1c1cc(C(=O)Nc2cccc3c2CCCC3)no1 (stereo not drawn)	-0.3	/	-6.4	-5.9	/	4011
CC(=O)NCCn1c(C)cc2ccccc21	8.4	0.0	1.6	21.3	-3.3	5295
CC1CCCCC12NC(=O)N(CC(=O)NC(=O)NCc1ccco1)C2=O (stereo not drawn)	0.6	1.5	-2.3	-1.8	-5.3	22867*
O=C(c1cc2c(s1)CCCC2)N1CCC2(CC1)OCCO2	?	-0.9	-0.4	-0.1	0.9	23757*
COc1cccc(/C=N/Nc2ncnc3scc(-c4ccccc4)c23)c1OC	2.3	2.0	-1.6	0.5	-5.7	21674*
Cc1ccc(-c2nc(CN3CCCC(C(=O)N4CCOCC4)C3)c(C)o2)cc1 (stereo not drawn)	-0.3	-0.7	8.8	-1.3	-12.8	4802
CCOC(=O)c1c(CN2CCCCC2)n(C)c2cc(Br)c(OC)cc12	-0.3	0.1	-9.9	0.3	1.0	4049
O=C(COC(=O)c1cnccn1)NCCc1ccccc1	0.4	0.0	0.7	-14.0	-2.8	?
C=CCC(C(=O)OC)(C(=O)OC)c1ccc([N+](=O)[O-])cc1[N+](=O)[O-]	-0.7	-0.6	-0.2	-4.2	3.4	3779
CN(N=Nc1ccc([N+](=O)[O-])cc1)c1ccccc1	-0.7	0.6	-1.0	0.8	+	2596
O=S(=O)(Nc1ccc(S(=O)(=O)Nc2nccs2)cc1)c1ccc2c(c1)OCCO2	-1.1	1.3	-4.9	-2.1	10.7	16416*
O=C(O)c1ccc(-n2nc(C(F)(F)F)c3c2-c2ccoc2CC3)cc1	-5.9	-0.7	-5.9	1.2	2.8	21579*
Cc1ccc(S(=O)(=O)N2CCN(S(=O)(=O)N3CCOCC3)CC2)cc1C	-0.5	-0.9	4.3	-3.0	3.8	16305*
N#CC1=C(N)Oc2c(ccc3ccccc23)C1c1cccs1 (stereo not drawn)	/	/	/	/	59.1*	/
Cc1c(C(=O)N2CCCCC2)c(S(=O)(=O)N2c3ccccc3CC2C)c(C)n1C (stereo not drawn)	1.4	-1.4	-0.2	2.6	3.0	5342
Cc1ccc(CCNC(=O)c2ccc(CS(=O)(=O)Cc3ccccc3F)o2)cc1	1.6	0.7	1.5	-1.6	-8.1	23305*
COc1ccc(-c2nnc(SCC(=O)N3CCC(Cc4ccccc4)CC3)o2)cc1OC	-0.3	0.6	-2.6	-4.7	3.4	22436*
O=C(CSc1nnc(-c2ccccc2)n1-c1ccccc1)N1c2ccccc2Sc2ccccc21	3.0	0.6	4.9	-4.1	0.9	21718*
SMILES	BoNT-A LC inh2	PfHsp40 rescue	BoNT F protease	Anthrax LF inh2	MazF activator	Autofluor counter
COc1ccc(NC(=O)c2cc3sccc3n2Cc2ccc(F)cc2)cc1OC	-2.4	0.6	3.2	-4.6	0.2	4348
O=C(Nc1cccc(C(F)(F)F)c1)c1ccc2nc(-c3ccco3)c(-c3ccco3)nc2c1	63.4*	0.2	-6.9	28.5	9.2	3371
Cn1c(SCc2cccc(F)c2)nnc1-c1ccccn1	-0.5	-0.7	1.3	-2.0	4.0	16789*
CCOc1ccc(-n2cnnn2)cc1S(=O)(=O)NCc1ccccc1	-0.6	0.0	-6.5	-0.4	6.7	13747
O=C(NCCN1CCOCC1)c1cccc(S(=O)(=O)Nc2ccc(Br)cc2)c1	1.8	-0.4	7.1	3.6	0.0	3592
COc1ccccc1CNC(=O)CCNC(=O)C1CCN(S(=O)(=O)c2ccccc2)CC1	-0.5	-0.4	1.4	2.8	8.0	5674
COc1ccc(NC(=O)c2cccnc2N2CCOCC2)cc1	-0.3	0.1	-2.3	-1.6	11.1	4229
COc1cccc(CN(C)C(=O)CC[C@H]2O[C@@H](n3ccc(=O)[nH]c3=O)[C@H](O)[C@@H]2O)c1	-2.6	/	-27.8	-10.1	/	6051
N#Cc1nc(Cc2cccc3ccccc23)oc1NCc1ccco1	1.2	6.5	-0.8	-12.9	-3.4	22710*
CCC(C)NC(=O)CN1C(=O)c2cccc3cccc1c23 (stereo not drawn)	2.2	0.1	-7.1	2.6	-14.9	3538
Cn1c(SCc2cccc(Br)c2)nnc1-c1ccccn1	-0.8	0.6	?	12.6	3.0	3654
C=CCSc1[nH]c(=O)cc(C)c1C(N)=O	2.2	-0.8	3.5	-2.0	5.2	19287*
Cc1cc(C)c(C(N)=O)c(SCC(=O)c2cc(C)c(C)cc2C)n1	0.0	1.2	-0.9	-0.3	-4.0	2489
Cc1ccc2cc3c(N)c4c(C)ccc(C)c4nc3nc2c1	2.1	0.9	-41.0	-7.7	55.2*	1713
CCOC(=O)c1nnn(-c2nonc2N)c1CSc1ccc(C)cc1	-1.3	0.6	-17.6	-2.4	-2.7	4636
O=S1(=O)CCC(N2CCOCC2)C1 (stereo not drawn)	?	-0.3	-3.6	-3.6	1.3	23902*
Cc1ccc(CNC(=O)CN2C(=O)COc3ccc(C)cc32)cc1	0.9	0.2	0.6	-4.5	8.6	19416*
Oc1cccc2ccc(Nc3ccccn3)nc12	10.0	240.1*	25.8	33.7*	15.3	11243
CC1C(=NO)C(C)C(c2ccccc2)NC1c1ccccc1 (stereo not drawn)	?	-0.3	-2.4	-1.0	-2.5	22855*
COCCCNC(=O)c1ccc2sc(C3=C[C@@H](O)[C@@H](O)[C@@H](CO)O3)nc2c1	0.0	/	0.7	1.1	/	3631
Cc1ccc(NC(=O)N(Cc2cccnc2)Cc2ccco2)cc1C	-3.2	-1.5	-4.1	-6.6	0.3	23168*
CCOc1ccc(-c2nc(C#N)c(NCC3CCCO3)o2)cc1 (stereo not drawn)	?	0.9	-7.7	?	-6.2	?

Assay outcomes: PubChem, several laboratories
